# High-throughput results: PubChem, several laboratories
# Mcl1 Noxa PPI = disrupts binding of human Mcl-1 to Noxa peptide; Q07820; TR-FRET Mcl-1/Noxa peptide binding, 2 h; inhibition, % at 21.7 µM; actives 1.5% (n = 220,000);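 active means compounds that cut the protein-peptide binding signal by more than 50% relative to plate controls in a single-dose test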;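 further: His-tagged Mcl-1 with rhodamine Noxa BH3 peptide and terbium anti-His antibody; 0% = Mcl-1 plus Noxa peptide wells and 100% = peptide-only wells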
# Target sequence (Q07820 whole entry, looked up): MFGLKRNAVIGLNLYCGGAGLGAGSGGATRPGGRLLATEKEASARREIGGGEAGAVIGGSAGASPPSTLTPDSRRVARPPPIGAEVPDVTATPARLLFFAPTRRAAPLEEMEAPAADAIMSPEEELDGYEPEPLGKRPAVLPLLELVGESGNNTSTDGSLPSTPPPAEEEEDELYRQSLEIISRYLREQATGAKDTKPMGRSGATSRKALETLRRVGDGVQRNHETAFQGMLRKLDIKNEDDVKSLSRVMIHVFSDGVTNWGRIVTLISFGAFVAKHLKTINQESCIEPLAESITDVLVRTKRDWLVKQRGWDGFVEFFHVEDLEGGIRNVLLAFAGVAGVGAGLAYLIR
# Mcl1 Bid PPI = Mcl-1/Bid interaction inhibition. Q07820. TR-FRET Mcl-1/Bid-Dy647 peptide binding, 1536-well. actives 0.97% (n = 220,000). inhibition, % at 21.7 µM. AID 1021;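 active means compounds that cut the binding signal by more than half at the single screening dose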;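 further: His-tagged Mcl-1 with europium anti-His antibody binding Bid BH3 peptide; 0% = Mcl-1 plus peptide wells and 100% = peptide-only wells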
# Hck-Nef inh = inhibitors of human Hck kinase activated by Nef | Recombinant Hck-YEEI plus Nef, Z-Lyte FRET kinase assay | AID 463187 | inhibition, % at 20 µM | actives 0.68% (n = 220,000);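 active means Hck-Nef kinase inhibition above about 50%, limit read from the data; inactive means inhibition below that limit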;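 further: 0% = DMSO with Hck plus Nef and 100% = Hck alone without Nef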
# 14-3-3 Bad PPI = disrupts binding of bovine 14-3-3 zeta to phospho-Bad peptide. AID 781. TR-FRET 14-3-3zeta/Dy647-pBad peptide displacement, 1 h. actives 0.71% (n = 220,000). inhibition, % at 21.7 µM. P63103;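 active means inhibition above about 70%, limit read from the data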;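 further: 0% = full 14-3-3 plus peptide FRET controls and 100% = background without 14-3-3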
# Target sequence (P63103 whole entry, looked up): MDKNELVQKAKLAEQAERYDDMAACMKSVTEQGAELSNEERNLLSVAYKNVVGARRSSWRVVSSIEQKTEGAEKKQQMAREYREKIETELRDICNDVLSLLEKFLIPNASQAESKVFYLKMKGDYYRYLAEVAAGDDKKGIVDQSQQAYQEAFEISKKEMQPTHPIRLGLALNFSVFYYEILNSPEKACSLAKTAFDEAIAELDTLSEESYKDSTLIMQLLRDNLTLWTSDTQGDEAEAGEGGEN
# Mcl-1 Bim block = disrupts Bim peptide binding to human Mcl-1; Q07820; Bead-based flow cytometry, Bim peptide-Mcl-1 binding; inhibition, % at 10 µM; actives 0.1% (n = 190,000); AID 1009; in the data active means inhibition above about 40%;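 further: 0% = no compound tracer wells and 100% = peptide blocker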
# Pf gametocyte = inhibitors of late stage P. falciparum gametocyte viability. inhibition, % at 10.9 µM. P. falciparum stage V gametocytes, ATP luminescence, 24 h. AID 743093. actives 0.065% (n = 150,000);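 active means inhibition above the mean plus 3 SD of compounds within the control limits, set per campaign, cut at about 38% in these data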;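 further: 0% = DMSO wells and 100% = medium only without gametocytes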
# * hit, by the source's call; / = no result given; [ ] = dose if it differs, or a comment. Most compounds without a hit are left out; they make up all but 2.9% or so of the library.
SMILES,Mcl1 Noxa PPI,Mcl1 Bid PPI,Hck-Nef inh,14-3-3 Bad PPI,Mcl-1 Bim block,Pf gametocyte
COc1ccc(-n2ncc3c(NCc4cccs4)ncnc32)cc1,21.2,15.8,3.6,9.6,-1.0,-25.5
O=C(c1ccc([N+](=O)[O-])cc1)N1CCC(Cc2ccccc2)CC1,8.4,5.0,19.5,-0.7,0.0,-22.6
O=[N+]([O-])c1cc(/C=N/Nc2nc3ccccc3[nH]2)c(O)cc1O,74.7*,-130.5,5.0,1.4,0.0,-12.4
O=C(CN(c1ccccn1)S(=O)(=O)c1ccccc1)N/N=C/c1cccc([N+](=O)[O-])c1,16.8,-55.6,9.9,4.3,-6.0,14.7
CCC(C)[C@H]1CNC(=O)C(=O)N1CCCc1cc(OC)c(OC)c(OC)c1 (some centres undefined),-10.2,-33.1,26.1,-2.9,/,/
C=CCNCCCOc1ccc(C(C)(C)c2ccccc2)cc1,31.6,52.4*,-5.9,62.0,-2.0,-19.0
CCOC(=O)[C@H]1[C@H]2COc3ccc(OC)cc3[C@@H]2N2C(=O)CN(Cc3ccc(C)cc3)C(=O)[C@@]12C,/,/,/,/,/,6.7
C=CCOc1cccc(/C=N/NC(=O)C(=O)NCc2ccco2)c1,2.2,-22.1,0.2,8.5,2.0,23.8
CCN1CCN(c2nc(NCCO)c3ccccc3n2)CC1,/,/,/,/,/,5.7
Cc1cc(C(=O)O)ccc1-n1c(C)cc(C=C2C(=O)c3ccccc3C2=O)c1C,30.0,-39.7,11.5,3.0,0.0,13.1
O=c1[nH]c(C(F)(F)F)nc2c1nnn2Cc1ccccc1F,16.8,-3.9,2.3,29.0,0.0,/
Cc1ccc(/C=N/n2c(-c3cccnc3)n[nH]c2=S)o1,-8.6,-50.4,7.8,-5.2,/,-12.8
CCOC(=O)c1c(C)[nH]c(C(=O)COC(=O)/C=C/c2ccc3c(c2)OCO3)c1C,23.7,55.8*,13.0,5.0,-1.0,/
O=C(Nc1ccc2c(c1)OCCO2)c1cccc2nc3ccccc3nc12,62.1*,21.2,0.9,9.7,6.0,-0.3
CC1(C)CC(=O)C(C(C#Cc2ccccc2)C2=C(O)CC(C)(C)CC2=O)=C(O)C1,56.8*,8.1,0.8,36.1,-5.0,/
COc1cc(/C=C2\SC(=O)NC2=O)ccc1Oc1ccc([N+](=O)[O-])cc1[N+](=O)[O-],86.8*,-105.2,1.7,20.0,-2.0,/
CN(C)C(=O)c1nc(C#N)c(N(C)C)o1,8.8,-29.8,-4.9,-8.4,4.0,-21.1
Cc1ccc(N(Cc2cc3cc(C)ccc3[nH]c2=O)C(=O)c2cccs2)cc1,-7.6,60.9*,2.7,-0.2,-4.0,4.8
N#Cc1cc(-c2ccccc2)nc(Oc2ccccc2)n1,-0.6,83.3*,1.9,0.3,-5.0,9.7
O=C(CSc1nc2ccccc2c2nc3ccccc3n12)NCc1ccco1,-69.3,85.5*,81.6*,46.4,0.0,-14.6
CC(C)(C)OC(=O)Nc1ncnc2c1ncn2C1OC(CO)C2OC(C)(C)OC21 (centres undefined),0.7,-7.5,16.8,-6.5,/,13.7
CCOc1ccc(N=c2oc3cc(O)ccc3cc2C(=O)NCC2CCCO2)cc1 (centres undefined),-0.7,9.0,35.3,9.7,-2.0,/
CCOC(=O)CN=C1CC(C)(C)CC2=C1Sc1ncnc(N(C)C)c1N2,22.2,-38.8,-1.0,38.6,2.0,/
O=c1[nH]c2c(s1)C(c1ccc(O)cc1)C1C3CCC(C3)C1S2 (centres undefined),54.5*,48.2,0.6,4.8,0.0,/
CC(C)c1ccc(NC(=O)Nc2cc3sccc3n2C)cc1,33.0,-39.4,-2.5,-9.6,-2.0,/
SMILES,Mcl1 Noxa PPI,Mcl1 Bid PPI,Hck-Nef inh,14-3-3 Bad PPI,Mcl-1 Bim block,Pf gametocyte
O=C(O)CNc1nc(-c2ccccc2)nc2c1oc1ccccc12,-0.2,-15.8,16.9,0.6,/,11.7
CCn1c(C)cc(/C=C2/NC(=O)N(CC(=O)Nc3cccc(C)c3)C2=O)c1C,54.3*,85.4*,11.3,37.5,-4.0,/
COc1cccc(Oc2c(C)oc3c(CN4CCCC4)c(O)ccc3c2=O)c1,-5.4,96.2*,5.1,5.4,/,-1.8
CN(C(=O)COC(=O)CNC(=O)C12CC3CC(CC(C3)C1)C2)C1CCS(=O)(=O)C1 (centres undefined),-9.6,-8.6,0.8,-9.1,-3.0,21.6
Cc1ccc(C(=O)Nc2nnc(CC(=O)N/N=C/c3ccncc3)s2)cc1,63.2*,16.8,26.4,5.6,-2.0,/
COCCn1c(=N)c(C(=O)NCCc2ccc(OC)cc2)cc2c(=O)n3cccc(C)c3nc21,/,/,12.7,/,-1.0,/
N#C/C(=C1/CCCCCN1)c1nc2ccccc2s1,2.6,98.0*,1.1,-15.9,-1.0,/
CCOC(=O)c1c(C)oc2c1c(C(c1ccccc1)N1CCOCC1)c(O)c1ccccc12 (centres undefined),57.6*,59.8*,28.1,1.1,1.0,-5.5
Cc1ccc(C)c(Nc2ncnc3nc[nH]c23)c1,-1.3,-20.1,1.7,4.9,-6.0,/
COc1ccc(Cl)cc1C(Nc1cccnc1)c1ccc2cccnc2c1O (centres undefined),46.5,96.6*,-4.3,28.1,0.0,-15.7
O=C(Nc1cccc(S(=O)(=O)NC2=NCCCCC2)c1)c1cc(-c2ccncc2)nc2ccccc12,54.5*,-6.9,40.7,2.6,0.0,-38.6
S=c1[nH]nc(-c2cc(-c3ccccc3)n[nH]2)n1/N=C/c1ccc(Br)s1,69.9*,47.7,3.3,49.9,/,3.1
CCCOC(=O)C1[C@H]2C(=O)N(CCCOC)C[C@]23C=C[C@H]1O3 (some centres undefined),58.6*,-8.1,1.0,-4.6,-2.0,/
CCOC(=O)C1=C(O)c2ccccc2C(=O)/C1=C\c1ccc(C)cc1,79.1*,27.1,-0.7,-10.6,2.0,/
CCN(c1ccccc1)S(=O)(=O)c1cccc(C(=O)NCC(c2cccs2)N(C)C)c1 (centres undefined),9.6,-3.7,15.9,-8.9,3.0,-6.8
O=S(=O)(Nc1cccc(-c2cn3ccsc3n2)c1)c1ccc(F)cc1,0.1,98.1*,3.9,-20.7,-2.0,/
CCOC(=O)c1cc2c(=O)n3ccccc3nc2n(C(C)C)c1=NC(=O)c1ccco1,5.1,-32.0,105.8*,-0.8,0.0,-24.6
CC(=O)OCC1OC(n2ncc(=O)n(Cc3ccccc3)c2=O)C(OC(C)=O)C1OC(C)=O (centres undefined),17.6,-8.1,17.3,-5.0,0.0,-10.5
COc1ccc(C2CC(c3c(-c4ccccc4)c4cc(Cl)ccc4[nH]c3=O)=NN2S(C)(=O)=O)cc1OC (centres undefined),-4.5,58.7*,-1.4,27.0,0.0,/
O=C1c2ccccc2S(=O)(=O)c2cc(C(=O)N3CCCC3)ccc21,/,/,/,/,/,8.9
C/C(=N\NC(=O)CCn1nnc2ccccc21)c1ccco1,14.8,28.1,1.4,-7.1,/,-5.1
Cc1cc(C)c2c(n1)nn1c(NCCN3CCOCC3)cc(C)nc21,31.2,1.6,32.5,13.6,-2.0,21.0
O=C(O)C(Cc1ccccc1)N1C(=O)/C(=C/c2cccc3ccccc23)SC1=S (centres undefined),78.2*,91.0*,63.2*,-2.9,4.0,/
CC(=O)c1c(C)nc(-c2ccc(Cl)cc2)nc1N,30.6,-19.9,-8.3,44.8,3.0,-25.0
